What was measured:
Experiment in all cases: log2 ratio of Biotin-Ahx-Ub-VS probe labelling (fragment/DMSO); higher = less target engagement (more negative = stronger competition), active = hit call of the paper (q ≤ 0.05, log2 ratio ≤ -1)
Conditions in all cases: compound concentration: 200 uM; treatment time: 3 h
OTUD6B = molecular target: T1, OTUD6B (UniProt Q8N6M0)
T1 sequence (whole entry): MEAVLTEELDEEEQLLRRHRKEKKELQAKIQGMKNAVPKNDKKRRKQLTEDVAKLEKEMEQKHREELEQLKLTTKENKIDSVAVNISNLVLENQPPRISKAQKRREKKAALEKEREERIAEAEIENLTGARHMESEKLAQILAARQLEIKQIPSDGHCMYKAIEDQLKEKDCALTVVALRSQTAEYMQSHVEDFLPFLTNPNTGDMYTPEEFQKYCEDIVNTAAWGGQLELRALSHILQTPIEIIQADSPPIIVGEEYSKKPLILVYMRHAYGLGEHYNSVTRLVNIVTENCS
Outline: (§1)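 Global-median-normalised Spectronaut label-free quantities were compared by unpaired t-test, and values are average log2 ratios of fragment over vehicle. Only proteins with ≥2 unique peptides were used. HEK293T lysate (495 µg per sample) was treated in triplicate with fragment at 200 µM or vehicle for 3 h and then with Biotin-Ahx-Ub-VS at 0.5 µM final for 1 h. Labelled DUBs were then NeutrAvidin-enriched, digested with LysC and trypsin, and run by diaPASEF LC-MS/MS.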

OTUD7B = molecular target: T2, OTUD7B (UniProt Q6GQQ9)
T2 sequence (whole entry): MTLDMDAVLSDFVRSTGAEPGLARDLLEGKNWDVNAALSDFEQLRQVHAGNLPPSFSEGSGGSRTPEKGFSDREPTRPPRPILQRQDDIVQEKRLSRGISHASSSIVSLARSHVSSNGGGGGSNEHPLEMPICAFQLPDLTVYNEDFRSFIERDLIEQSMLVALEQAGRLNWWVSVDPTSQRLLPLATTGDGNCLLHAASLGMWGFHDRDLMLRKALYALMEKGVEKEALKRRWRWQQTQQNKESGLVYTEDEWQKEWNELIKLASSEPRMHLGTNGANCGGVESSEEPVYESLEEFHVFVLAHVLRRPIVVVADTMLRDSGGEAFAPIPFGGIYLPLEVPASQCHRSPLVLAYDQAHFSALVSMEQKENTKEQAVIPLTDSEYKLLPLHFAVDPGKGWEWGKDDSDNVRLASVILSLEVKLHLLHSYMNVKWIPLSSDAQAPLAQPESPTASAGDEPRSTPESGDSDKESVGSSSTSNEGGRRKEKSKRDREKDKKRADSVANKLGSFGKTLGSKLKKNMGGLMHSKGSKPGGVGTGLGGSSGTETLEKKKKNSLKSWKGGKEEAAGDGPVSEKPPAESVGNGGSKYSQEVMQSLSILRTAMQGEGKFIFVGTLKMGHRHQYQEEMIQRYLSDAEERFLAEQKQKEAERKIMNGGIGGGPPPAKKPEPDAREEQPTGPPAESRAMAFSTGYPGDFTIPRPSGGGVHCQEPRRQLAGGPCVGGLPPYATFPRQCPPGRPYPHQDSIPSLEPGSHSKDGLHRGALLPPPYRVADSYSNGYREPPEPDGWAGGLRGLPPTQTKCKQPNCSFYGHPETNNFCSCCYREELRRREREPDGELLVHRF
Outline: as §1

PRPF8 = PRPF8 (UniProt Q6P2Q9)
Outline: as §1

PSMD7 = molecular target: T3, PSMD7 (UniProt P51665)
T3 sequence (whole entry): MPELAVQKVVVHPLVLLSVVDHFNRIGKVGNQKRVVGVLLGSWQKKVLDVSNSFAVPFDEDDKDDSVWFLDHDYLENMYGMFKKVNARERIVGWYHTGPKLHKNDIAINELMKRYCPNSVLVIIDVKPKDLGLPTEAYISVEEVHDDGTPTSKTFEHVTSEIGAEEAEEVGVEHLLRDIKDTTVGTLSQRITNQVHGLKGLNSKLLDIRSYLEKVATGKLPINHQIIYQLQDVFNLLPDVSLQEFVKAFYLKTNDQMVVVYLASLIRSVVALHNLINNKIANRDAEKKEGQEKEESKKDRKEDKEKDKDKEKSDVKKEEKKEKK
Outline: as §1

UCHL1 = UCHL1 (UniProt P09936)
Outline: as §1

UCHL3 = molecular target: T4, UCHL3 (UniProt P15374)
T4 sequence (whole entry): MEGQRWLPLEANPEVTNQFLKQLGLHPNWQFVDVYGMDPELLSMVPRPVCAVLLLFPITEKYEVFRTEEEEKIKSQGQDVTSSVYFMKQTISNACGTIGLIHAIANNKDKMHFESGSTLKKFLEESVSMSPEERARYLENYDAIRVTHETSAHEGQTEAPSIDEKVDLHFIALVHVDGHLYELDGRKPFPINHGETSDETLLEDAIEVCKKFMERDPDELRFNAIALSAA
Outline: as §1

UCHL5 = molecular target: T5, UCHL5 (UniProt Q9Y5K5)
T5 sequence (whole entry): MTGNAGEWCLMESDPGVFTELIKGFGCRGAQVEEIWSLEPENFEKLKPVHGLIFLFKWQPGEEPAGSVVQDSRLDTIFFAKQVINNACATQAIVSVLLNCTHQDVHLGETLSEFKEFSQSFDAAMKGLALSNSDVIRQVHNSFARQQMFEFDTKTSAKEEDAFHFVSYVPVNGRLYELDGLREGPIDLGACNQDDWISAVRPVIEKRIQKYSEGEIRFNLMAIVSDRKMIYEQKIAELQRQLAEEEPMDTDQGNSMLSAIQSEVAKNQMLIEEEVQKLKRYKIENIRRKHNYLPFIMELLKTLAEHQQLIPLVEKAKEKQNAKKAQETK
Outline: as §1

USP10 = USP10 (UniProt Q14694)
Outline: as §1

USP15 = molecular target: T6, USP15 (UniProt Q9Y4E8)
T6 sequence (whole entry): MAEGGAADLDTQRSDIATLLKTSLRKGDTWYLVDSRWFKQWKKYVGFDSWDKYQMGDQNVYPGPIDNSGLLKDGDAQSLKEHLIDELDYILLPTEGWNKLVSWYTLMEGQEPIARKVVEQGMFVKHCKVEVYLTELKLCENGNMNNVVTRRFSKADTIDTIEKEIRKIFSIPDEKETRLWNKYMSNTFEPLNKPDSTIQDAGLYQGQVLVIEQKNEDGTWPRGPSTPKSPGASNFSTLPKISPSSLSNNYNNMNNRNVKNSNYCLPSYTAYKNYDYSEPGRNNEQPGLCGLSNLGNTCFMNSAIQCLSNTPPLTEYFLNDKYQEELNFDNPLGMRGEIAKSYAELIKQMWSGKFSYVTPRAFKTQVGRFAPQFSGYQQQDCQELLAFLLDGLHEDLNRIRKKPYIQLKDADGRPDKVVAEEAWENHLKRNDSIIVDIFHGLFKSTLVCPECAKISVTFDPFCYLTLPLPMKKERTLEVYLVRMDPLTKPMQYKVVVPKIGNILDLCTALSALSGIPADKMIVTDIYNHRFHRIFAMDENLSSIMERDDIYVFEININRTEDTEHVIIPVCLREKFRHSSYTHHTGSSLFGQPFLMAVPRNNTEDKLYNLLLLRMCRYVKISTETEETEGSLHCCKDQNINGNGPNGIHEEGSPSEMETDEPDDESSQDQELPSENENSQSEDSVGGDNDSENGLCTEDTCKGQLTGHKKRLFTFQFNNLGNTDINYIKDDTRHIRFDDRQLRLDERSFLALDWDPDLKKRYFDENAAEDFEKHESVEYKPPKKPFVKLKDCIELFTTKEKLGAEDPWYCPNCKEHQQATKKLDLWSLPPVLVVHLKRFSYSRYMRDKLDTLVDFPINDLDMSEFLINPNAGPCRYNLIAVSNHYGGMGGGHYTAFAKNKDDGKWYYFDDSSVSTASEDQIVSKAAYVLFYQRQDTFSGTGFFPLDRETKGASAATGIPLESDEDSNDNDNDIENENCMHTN
Outline: as §1

USP16 = USP16 (UniProt Q9Y5T5)
Outline: as §1

Measured: log2 ratio of Biotin-Ahx-Ub-VS probe labelling

Sequence of UCHL1 (P09936 whole entry, looked up): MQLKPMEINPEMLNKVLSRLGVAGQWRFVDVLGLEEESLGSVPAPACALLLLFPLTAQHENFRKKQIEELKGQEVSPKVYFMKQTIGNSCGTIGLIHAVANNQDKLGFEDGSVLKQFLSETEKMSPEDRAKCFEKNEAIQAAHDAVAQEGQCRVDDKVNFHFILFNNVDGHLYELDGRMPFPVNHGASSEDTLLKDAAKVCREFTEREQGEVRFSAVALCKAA
Sequence of USP16 (Q9Y5T5 whole entry, looked up): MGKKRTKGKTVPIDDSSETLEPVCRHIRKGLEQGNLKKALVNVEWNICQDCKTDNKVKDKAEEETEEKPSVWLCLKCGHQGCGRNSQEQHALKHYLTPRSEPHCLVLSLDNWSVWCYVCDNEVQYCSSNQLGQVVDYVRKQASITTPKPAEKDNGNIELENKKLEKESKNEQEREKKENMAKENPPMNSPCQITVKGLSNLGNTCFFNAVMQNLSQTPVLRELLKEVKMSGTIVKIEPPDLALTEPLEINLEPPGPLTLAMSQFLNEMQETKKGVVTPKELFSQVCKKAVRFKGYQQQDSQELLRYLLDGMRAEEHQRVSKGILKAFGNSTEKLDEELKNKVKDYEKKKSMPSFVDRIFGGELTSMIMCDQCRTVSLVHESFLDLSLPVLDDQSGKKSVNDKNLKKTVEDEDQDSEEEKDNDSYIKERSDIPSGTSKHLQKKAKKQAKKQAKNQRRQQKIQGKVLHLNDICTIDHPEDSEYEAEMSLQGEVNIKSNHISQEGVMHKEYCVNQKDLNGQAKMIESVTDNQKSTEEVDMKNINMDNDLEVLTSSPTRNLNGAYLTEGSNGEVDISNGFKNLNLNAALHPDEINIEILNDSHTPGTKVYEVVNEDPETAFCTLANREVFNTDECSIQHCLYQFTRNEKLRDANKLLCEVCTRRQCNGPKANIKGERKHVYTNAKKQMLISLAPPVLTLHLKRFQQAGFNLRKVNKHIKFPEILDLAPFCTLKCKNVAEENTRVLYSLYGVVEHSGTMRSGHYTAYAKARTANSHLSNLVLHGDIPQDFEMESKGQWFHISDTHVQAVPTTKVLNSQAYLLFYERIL
Sequence of USP10 (Q14694 whole entry): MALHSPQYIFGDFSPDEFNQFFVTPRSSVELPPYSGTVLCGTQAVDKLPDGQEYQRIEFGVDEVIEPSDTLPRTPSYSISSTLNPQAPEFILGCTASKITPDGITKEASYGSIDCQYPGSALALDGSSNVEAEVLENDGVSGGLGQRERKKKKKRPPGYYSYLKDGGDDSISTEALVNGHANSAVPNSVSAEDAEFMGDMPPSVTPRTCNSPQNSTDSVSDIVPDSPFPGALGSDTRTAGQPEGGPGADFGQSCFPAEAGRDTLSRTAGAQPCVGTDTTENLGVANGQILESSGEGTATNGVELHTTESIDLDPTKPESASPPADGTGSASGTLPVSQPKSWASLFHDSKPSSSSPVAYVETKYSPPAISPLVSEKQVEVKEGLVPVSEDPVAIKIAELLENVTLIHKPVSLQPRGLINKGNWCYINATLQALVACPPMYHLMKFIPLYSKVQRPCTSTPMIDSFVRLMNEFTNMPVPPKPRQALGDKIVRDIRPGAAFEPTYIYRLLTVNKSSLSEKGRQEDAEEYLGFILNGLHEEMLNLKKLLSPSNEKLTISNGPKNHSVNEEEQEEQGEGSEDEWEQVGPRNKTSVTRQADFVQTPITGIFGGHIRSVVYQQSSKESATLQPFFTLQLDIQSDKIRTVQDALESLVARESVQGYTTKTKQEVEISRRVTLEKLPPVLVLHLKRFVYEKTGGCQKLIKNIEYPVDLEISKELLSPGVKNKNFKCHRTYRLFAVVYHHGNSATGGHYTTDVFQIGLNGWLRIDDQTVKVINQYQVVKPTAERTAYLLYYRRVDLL

O=C(CCl)NCc1noc(C2CC2)n1
inactive: OTUD6B -0.344 | OTUD7B -0.572 | PRPF8 -0.106 | PSMD7 -0.219 | UCHL3 0.307 | UCHL5 -0.363 | USP10 -0.164 | USP15 -0.193 | USP16 -0.127
active: UCHL1 -1.67

— the supplement of paper PMC11732987, “Enantioselective OTUD7B fragment discovery through chemoproteomics screening and high-throughput optimisation” (Communications Chemistry, 2025)
